Mtb bLac sens: beta-lactam sensitization of Mtb H37Rv, H37Rv. M. tuberculosis H37Rv growth with meropenem, percent inhibition. inhibition, % at 25 µM. actives 0.27% (n = 330,000). AID 434955, 2010;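 note: growth measured after seven days incubation then overnight dye step; 0% = bacteria only wells and 100% = bacteria with antibiotic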
MazF activator: activators of E. coli MazEF toxin-antitoxin RNase, primary screen, biochemical, fluorescence, uHTS. Endoribonuclease toxin MazF (Escherichia coli (strain K12)), P0AE70. FAM/BHQ RNA-DNA oligo cleavage fluorescence, 5 h. activation, % at 20 µM. actives 0.32% (n = 350,000); in the data active = activation above about 50%
Target sequence (P0AE70 whole entry, looked up): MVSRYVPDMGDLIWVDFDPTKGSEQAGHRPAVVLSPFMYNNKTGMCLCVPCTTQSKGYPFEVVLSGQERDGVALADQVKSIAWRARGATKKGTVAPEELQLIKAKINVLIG
Rv3671c protease: Rv3671c serine protease inhibitors, primary screen, biochemical, fluorescence polarization, M. tuberculosis H37Rv | P9WHR9 | inhibition, % at 5.96 µM | actives 0.048% (n = 320,000); in the data active = inhibition above about 38%;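 note: extracellular domain of Rv3671c used as enzyme; 0% = enzyme with DMSO and 100% = no enzyme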
Vc quorum ag-1: inducers of Vibrio cholerae quorum light production without autoinducers, primary screen, BH1578 luxS cqsA deficient, single point; V. cholerae BH1578 lux reporter, luminescence, 6 h; activation, % at 18.7 µM; actives 0.16% (n = 350,000); in the data active = activation mostly above about 9.7%, no sharp cut-off
Mtb UGM inh: M. tuberculosis UGM enzyme inhibitors, primary screen, biochemical, fluorescence polarization, single point; purified UGM, fluorescence polarization probe displacement; actives 0.06% (n = 320,000); AID 504406, 2011; inhibition, % at 10 µM; UDP-galactopyranose mutase (Mycobacterium tuberculosis (strain ATCC 25618 / H37Rv)), …; in the data active = inhibition above about 10%, passing the limit was not always enough
FadD28 binding: inhibitors of FadD28 bisubstrate probe binding, primary screen, biochemical, fluorescence polarization, single point. actives 0.22% (n = 360,000). inhibition, % at 12.5 µM; in the data active = inhibition above about 8.5%, passing the limit was not always enough
Vc quorum ag-2: V. cholerae lux activation without autoinducers – BH1578 luxS cqsA deficient, cherry-pick, plate reader, dose response; shares compounds with Vc quorum ag-1; V. cholerae BH1578 lux reporter, luminescence, 6 h; activation, % at 50 µM; 620 tested, under 10 active; AID 602243, 2012
* marks the source's active call; other numbers are inactive results; i = inactive; ? = inconclusive; nt = not tested or not shown. Compounds with a hit are over-represented: about 0.74% of the library has one in this group of screens. Unless noted, the rule behind the calls is not given here.

SMILES	Mtb bLac sens	MazF activator	Rv3671c protease	Vc quorum ag-1	Mtb UGM inh	FadD28 binding	Vc quorum ag-2
CCOC(=O)C1CCCc2c1[nH]c1c(C(=O)O)cccc21 (stereo not given)	17	4	-3	12	2	0	1
COc1ccc(-n2c(SCC(=O)N(C)C3CCS(=O)(=O)C3)nc3ccc(O)cc3c2=O)cc1OC (stereo not given)	-5	10	-1	i	-6	-2	nt
CC1(C)Oc2ccc3ccc(=O)oc3c2[C@@H](O)[C@@H]1O	2	0	-3	-1	1	1	nt
Cc1sc(N)nc1-c1ccc(Oc2ccccc2)cc1	2	0	9	46*	-1	-1	66
O=C(COC(=O)C1CCC1)Nc1ccc(Oc2ccccc2)cc1	87	-5	3	2	-2	-1	0
O=C(c1cc2ccccc2cc1O)N1CCN(c2ccccc2O)CC1	-1	1	-4	12	-3	-3	0
CCCNC(=O)c1cc2ccccc2c(=O)o1	-8	8	-7	i	0	-1	nt
CCOC(=O)Cn1c(=NC(=O)C2COc3ccccc3O2)sc2cc(S(N)(=O)=O)ccc21 (stereo not given)	2	-47	1	2	-3	-7	nt
CCC(=O)N(CC)c1nc(-c2cc(OC)ccc2OC)cs1	5	4	-4	15*	0	0	1
O=C(O)COc1ccccc1/C=N/Nc1ccc(S(=O)(=O)Nc2ccc(Cl)cc2)cc1[N+](=O)[O-]	-1	0	24	nt	0	2	nt
CCC(CC)C(=O)c1c[nH]c(C(=O)OC)c1	0	10	-4	-1	-2	-5	nt
CCC(=O)N(CCCN(C)C)c1nc(-c2cc(OC)ccc2OC)cs1	2	-3	2	0	1	-1	nt
COCCNC(=O)CN1CCN(C(c2ccccc2)c2ccccc2)CC1	1	-1	4	12	0	-2	0
O=[N+]([O-])c1ccc(N2CCOCC2)c2c1no[n+]2[O-]	nt	0	nt	35*	nt	3	1
CC(=O)N1CCC(=O)N(C(C)C)c2ccccc21	-14	2	-19	25*	-2	-1	0
CN(C)CC(C)(C)CNC(=O)c1cc(=O)c2ccccc2o1	0	-4	10	12	1	1	0
CCCOC(=O)Nc1sc2c(c1C(N)=O)CCCC2	-1	19	-9	i	-1	-2	nt
CC(NC(=O)CN1CCN(c2ccccc2F)CC1)c1ccccc1 (stereo not given)	1	2	nt	27	1	0	1
CCc1ccc(NC(=O)c2ccc(NC(=O)C3CCCO3)cc2)cc1 (stereo not given)	56	7	-1	-1	1	-3	nt
O=C(O)CN1CCN(Cc2ccc(F)cc2Cl)C1=O	4	5	3	12	0	-3	0
COc1ccc(N2CCN(C(=O)COc3ccc4ccccc4c3)CC2)cc1	6	-4	4	12	0	-4	0
CC1CN2C(c3ccc(Cl)cc3)=CSC2=N1 (stereo not given)	-4	1	-7	0	-2	1	nt
O=C1OC(c2ccc3c(c2)OCO3)N(C(=O)c2ccc(Cl)c(Cl)c2)c2ccccc21 (stereo not given)	1	-2	-15	1	-1	-1	nt
COCCNc1nc(-c2ccc(OC)cc2C)c2sc(-c3ccccc3)cc2n1	nt	nt	nt	-1	nt	-6	nt
COC(=O)c1nnn(-c2nonc2N)c1CSc1nc2ccccc2s1	3	0	7	25*	-1	-6	0
CCOC(=O)C1CCN(C(=O)Nc2ccc3c(c2)nc(C)n3C)CC1	4	10	12	?	0	1	0
COc1ccc(CNC(=O)c2ccc(Cl)c(S(=O)(=O)N3CCOCC3)c2)cc1OC	5	0	-1	57*	-1	-1	0

Compound activity as filed in PubChem BioAssay.
